Test results published in ChEMBL document CHEMBL1157539, “Thousands of chemical starting points for antimalarial lead identification” (Nature, 2010).

Key:
Assay type in all cases: functional
Plasmodium falciparum [1] = experiment: GSK_TCMDC: Inhibition of Plasmodium falciparum 3D7 in whole red blood cells, using parasite LDH activity as an index of growth. Test compounds present at 2uM
Plasmodium falciparum [2] = experiment: GSK_TCMDC: Inhibition of Plasmodium falciparum Dd2 in whole red blood cells, using parasite LDH activity as an index of growth. Test compounds present at 2uM
HepG2 = experiment: GSK_TCMDC: Percent inhibition of human HepG2 cell line. Test compounds present at 10uM.

| SMILES | Inhibition (Plasmodium falciparum [1]) | Inhibition (Plasmodium falciparum [2]) | Inhibition (HepG2) |
| --- | --- | --- | --- |
| O=C(CCC1CCCCC1)NCCNc1cccc2ccccc12 | 90% | 57% | 7% |
| Cc1cccc2nc(-c3ccc(-c4cccc(CNCc5ccccc5)c4)s3)[nH]c12.O=C(O)C(F)(F)F | 99% | 50% | 3% |
| O=C(NCC1CCN(Cc2cccc(F)c2)C1)c1cc(-c2cccc(C(F)(F)F)c2)cs1.O=C(O)C(F)(F)F (stereo not given) | 96% | 10% | 31% |
| O=C(NCC1CCN(CC2CCCCC2)C1)c1cc(-c2cccc(Cl)c2)cs1.O=C(O)C(F)(F)F (stereo not given) | 85% | 8% | 51% |
| CCN(CC)/C(=N/C(=N)NCc1ccc(Cl)cc1)NCCCCCCN/C(=N\C(=N)NCc1ccc(Cl)cc1)N(CC)CC | 100% | 100% | 18% |
| COc1ccc(CNc2nc(Nc3cccc(C#N)c3)nc(Nc3cccc(C#N)c3)n2)cc1Cl | 100% | 83% | 0% |
| COc1cccc(C(O)CNc2ccnc(Nc3ccc(Cl)cc3)n2)c1 (stereo not given) | 99% | 46% | 31% |
| COC(=O)c1cccc(CNCc2cccc(-c3ccc(-c4nc5cccc(C)c5[nH]4)s3)c2)c1.O=C(O)C(F)(F)F | 100% | 65% | 0% |
| Cc1ccc2[nH]c(C)cc(=NN=Cc3ccccc3F)c2c1 | 97% | 100% | 36% |
| C[C@@H](CC1CCCCC1)OC(=O)N(C)[C@H]1CCN(C#N)C1 | 84% | 62% | 4% |
| O=C(Nc1cccc(CN2CCCN(Cc3ccc(O)cc3)CC2)c1)c1cc(F)cc(F)c1.O=C(O)C(F)(F)F | 100% | 13% | 15% |
| CN(CCN1CCC(c2c[nH]c3ccccc23)CC1)C(=O)OCCCCCNC(=O)/C=C/c1ccc(Cl)c(Cl)c1 | 95% | 44% | 39% |
| Cc1cccc2nc(-c3cccc(-c4cccc(NC(=O)c5cnccc5C(F)(F)F)c4)c3)[nH]c12 | 98% | 47% | 7% |
| CCCOc1ccc(C(F)(F)F)cc1NC(=O)c1nc2nc(C)cc(C)n2n1 | 90% | 88% | 7% |
| CC1(C)N=C(NC(=O)c2cc([N+](=O)[O-])cc([N+](=O)[O-])c2)N=C(N)N1OCc1cccc2ccccc12 | 94% | 20% | 66% |
| CCNC(=O)Nc1ccc(-c2cccc(-c3nc4cccc(C)c4[nH]3)c2)cc1 | 91% | 34% | 16% |
| O=C(O)C(F)(F)F.OCC1CCN(Cc2ccc(-c3cccc(-c4nc5cc(C(F)(F)F)ccc5[nH]4)c3)cc2)CC1 | 99% | 73% | 19% |
| O=C(Nc1cccc(-c2nc3ccccc3[nH]2)c1)c1ccc(-c2cccc([N+](=O)[O-])c2)o1 | 93% | 28% | 22% |
| COc1ccc(-c2ccc(NC(=O)c3cccc(C#N)c3)cc2)cc1CN1CCCC(C(N)=O)C1.O=C(O)C(F)(F)F (stereo not given) | 98% | 44% | 12% |
| O=C(Nc1cccc(F)c1)c1ccc(C(=O)NC2CCN(CC3CCCCC3)C2)cc1.O=C(O)C(F)(F)F (stereo not given) | 96% | 15% | 16% |
| CCc1cc(NC2CCN(C)CC2)nc(Nc2cccc(OC)c2)n1 | 93% | 37% | 22% |
| O=C(NC1CCN(c2ccnc3cc(Cl)ccc23)C1)c1ccc(C(F)(F)F)cc1.O=C(O)C(F)(F)F (stereo not given) | 100% | 57% | 37% |
| O=C(/C=C/c1ccc([N+](=O)[O-])cc1)N1CCC(NS(=O)(=O)c2ccc(Br)cc2)CC1 | 93% | 5% | 0% |
| Cc1cccc2nc(-c3cccc(-c4ccc(CNCCNC(=O)c5ccnn5C)cc4)c3)[nH]c12.O=C(O)C(F)(F)F | 100% | 100% | 21% |
| Cc1ccc2nc(C)n(C3CCN(C(=O)Cc4ccccc4C)CC3)c2c1 | 100% | 100% | 2% |

| SMILES | Inhibition (Plasmodium falciparum [1]) | Inhibition (Plasmodium falciparum [2]) | Inhibition (HepG2) |
| --- | --- | --- | --- |
| CC1CCC2(CC1)NC(N)=NC(=N)N2OCCCCCCCCO (stereo not given) | 96% | 87% | 2% |
| N#Cc1ccc(C(=O)Nc2ccc(-c3cccc(CN4CCCC4)c3)cc2)cc1.O=C(O)C(F)(F)F | 89% | 1% | 17% |
| COc1ccc2nc(C)cc(N/N=C/c3ccccc3[N+](=O)[O-])c2c1 | 100% | 99% | 2% |
| COc1ccc2nc3cc(Cl)ccc3c(NCCCCCCNc3c4ccc(Cl)cc4nc4ccc(OC)cc34)c2c1.Cl.Cl.Cl.Cl | 96% | 79% | 20% |
| CCCCCCNC(=N)c1ccc(OCCCCCOc2ccc(C(=N)NCCCCCC)cc2)cc1.Cl | 97% | 98% | 55% |
| Cc1[nH]c(C)c(Cc2ccc(Oc3ccc(OC(F)(F)F)cc3)cc2)c(=O)c1Br | 96% | 87% | 29% |
| Cn1c(N)c(N=O)c(=O)[nH]c1=O | 97% | 82% | 58% |
| Cc1cc(N[C@@H](Cc2ccccc2)C(=O)Nc2ccccc2)nc(NCCc2cccnc2)n1.O=C(O)C(F)(F)F | 95% | 57% | 32% |
| O=C(c1cc(-c2cccs2)n[nH]1)N1CCN(S(=O)(=O)c2ccc(Cl)s2)CC1 | 84% | 80% | 20% |
| C[C@@H]([C@@H](CCCc1ccc(Cl)cc1)C(=O)N[C@H](C(=O)Nc1cccnc1)C(C)(C)C)N(O)C=O | 100% | 99% | 7% |
| CCCCCCN1CCCN(Cc2ccc(C(=O)Nc3ccc(C(C)(C)C)cc3)cc2)CC1.O=C(O)C(F)(F)F | 100% | 32% | 53% |
| Fc1ccc2[nH]c(-c3cccc(-c4cccc(CNCc5ccccc5)c4)c3)nc2c1.O=C(O)C(F)(F)F | 100% | 52% | 24% |
| O=C(Nc1cccc(CN2CCCN(Cc3ccc(O)cc3)CC2)c1)c1cccc(F)c1.O=C(O)C(F)(F)F | 92% | 4% | 22% |
| COc1ccc(NC(=O)Nc2nc(-c3ccc(Cl)c(C)c3)cs2)cc1N1CCN(C)CC1.Cl | 99% | 89% | 9% |
| CC(C)(C)c1ccc(CN2CCC(NC(=O)c3cc(-c4cccc(C(F)(F)F)c4)cs3)C2)cc1.O=C(O)C(F)(F)F (stereo not given) | 98% | 85% | 24% |
| COc1cc2nc(N3CCC(CNC(=O)c4ccc(-c5ccc(O)cc5)cc4)CC3)nc(N)c2cc1OC.O=C(O)C(F)(F)F | 100% | 78% | 34% |
| OC(CNCc1ccccc1Oc1ccccc1)c1cc(Br)cs1 (stereo not given) | 94% | 79% | 0% |
| NCC(NC(=O)c1ccc(-c2c[nH]c3ncccc23)s1)c1ccccc1.O=CO (stereo not given) | 95% | 87% | 52% |
| CN(CCN)Cc1cccc(-c2cccc(-c3nc4cc(F)ccc4[nH]3)c2)c1.O=C(O)C(F)(F)F | 95% | 19% | 20% |
| O=C(Cc1ccccc1)NC(CCN1CCC(NC(=O)c2ccc(Cl)cc2)CC1)c1ccc(Cl)c(Cl)c1 (stereo not given) | 85% | 23% | 17% |
| COc1cc(NC(=O)c2cc3c(C)nn(-c4cccc(C(F)(F)F)c4)c3s2)cc(OC)c1OC | 100% | 50% | 0% |
| Cc1ccccc1CCNC(=O)c1cnc(N2CCN(c3ccncc3)CC2)c(Cl)c1.O=C(O)C(F)(F)F | 100% | 95% | 36% |
| NCCNc1ccc([N+](=O)[O-])cc1C(=O)Nc1cccc(C(F)(F)F)c1 | 94% | 33% | 1% |
| CC(=O)N/N=C/[C@H](CCc1ccccc1)NC(=O)[C@H](CC(C)C)NC(=O)c1ccc(F)cc1 | 95% | 86% | 2% |
| COc1cccc(C(=O)Nc2nc3c(s2)CCN(Cc2ccccc2N2CCNCC2)CC3)c1.O=C(O)C(F)(F)F | 89% | 11% | 7% |
